The values below come from PubChem BioAssay (EPA / NIEHS).

Calls of active or inactive are those of the source. The calls were made as follows: active = hit-call score of the fitted dose curve at least 0.9, where 1 is the maximum; inactive = score below 0.9.

A short description of this experiment: BSK_BT_PBMCCytotoxicity: PBMC Cytotoxicity Assessment in the BioMAP Diversity Plus: BT Assay (AID 2284225). As to conditions: primary human B cells with PBMC. On the procedure: BSK_BT is a cell-based, multiplexed-readout assay that uses B cell and peripheral blood mononuclear cells, a human vascular primary cell co-culture, with measurements taken at 24 hours after chemical dosing in a microplate: 96-well plate.BSK_BT_PBMCCytotoxicity is an assay component measured in the BSK_BT assay. It measures dehydrogenase activity, a form of viability reporter, as detected with fluorescence intensity signals by Alamar Blue Reduction technology.Data from the assay component BSK_BT_PBMCCytotoxicity was analyzed at the endpoint, BSK_BT_PBMCCytotoxicity, in the positive analysis fitting direction relative to DMSO as the negative control and baseline of activity. Using a type of viability reporter, gain or loss-of-signal activity can be used to understand cellular changes in viability. To generalize the intended target to other relatable targets, this assay endpoint is annotated to the 'cell cycle' intended target family, where the subfamily is 'cytotoxicity'.
The levels of cell surface (or secreted, indicated by the prefix "s") biomarker endpoints were measured by ELISA. Overt cytotoxicity to cells in confluent adherent cultures (all systems other than the BT system) was assessed by measuring total protein levels using sulforhodamine B (SRB) staining in parallel cultures at the time of biomarker measurements, indicated as SRB endpoints. For proliferation assays for adherent cell types, individual cell types are cultured at sub-confluence and relative cell numbers quantified by SRB staining at time points optimized for each system (48 h: 3C and CASM3C systems; 72 h: BT and HDF3CGF systems; 96 h: SAg system). SRB was performed by staining cells with 0.1% SRB after fixation with 10% TCA and reading wells at 560 nm.Viability and proliferation of PBMC (T cells) was quantified by Alamar Blue reduction for the SAg and BT systems. For PBMC viability (referred to as PBMC Cytotoxicity within the assay endpoint names), cells were plated (75,000/well in a 96-well plate) and then chemical samples added for 1 h before addition of activators, SEB and TSST-1 (20 ng/mL final concentration each). Cells were incubated for 90 h. Then, Alamar Blue (20 uL/well) (Invitrogen, Cat DAL1100) was added for 6 h, and the plates were read with a fluorescence microplate reader at 546/580 nm (excitation/emission). For PBMC proliferation, cells were plated and activated as above but incubated for only 16 h prior to addition of Alamar Blue. Plates were read after 6 h.
With `CCCCC(CC)COC(=O)c1ccccc1O` (configuration not stated), the outcome was inactive.

For `C=CCOc1c(Br)cc(Br)cc1Br`, the result was inactive.

Consider `CC(C)(c1cc(Br)c(OCCO)c(Br)c1)c1cc(Br)c(OCCO)c(Br)c1`, for which the outcome was inactive.

What is called AC50 is the concentration at which the activity in the assay is half-maximal. Turning to `C#CC1(O)CC[C@H]2[C@@H]3CCC4=CCCC[C@@H]4[C@H]3CC[C@@]21C` (some centres not stated), the AC50 was 34.3 µM (active).

`C=CC(=O)OCC(Br)CBr` (configuration not stated): the AC50 is 20.5 µM (active).

Regarding `CCOc1nc(F)cc2nc(S(=O)(=O)Nc3c(Cl)cccc3C(=O)OC)nn12`, the outcome was inactive.

Turning to `CCCCCCCCCCCCCCCC[N+](C)(C)CC`, the AC50 is 6.46 µM (active).

Regarding `O=C(Cl)c1cc(C(=O)Cl)cc(C(=O)Cl)c1`, the AC50 is 28 µM (active).

For `S=C(NC1CCCCC1)NC1CCCCC1`, the result was inactive.

For `O=Nc1ccc(O)cc1`, the result was inactive.

On to `C/C=C\C/C=C/CCCCCCCCOC(C)=O`, for which the AC50 was 20 µM (active).

Regarding `N#[N+]c1ccc2c(S(=O)(=O)[O-])cccc2c1O`, the result was inactive.

Consider `C=CC=CC=CCCCCC`, for which the result was inactive.

Consider `CC1OC1C1CCC2(C)OC2C1` (configuration not stated), for which the outcome was inactive.

In the case of `c1ccc2c(c1)ccc1ncccc12`, the outcome was inactive.

As for `COCc1c(C(C)C)nc(C(C)C)c(/C=C/[C@@H](O)C[C@@H](O)CC(=O)O)c1-c1ccc(F)cc1`, the result was inactive.

In the case of `CCCCNc1ccc(NCCCC)c2c1C(=O)c1ccccc1C2=O`, the outcome was inactive.

On to `COc1ccc2nc(N)sc2c1`, for which the outcome was inactive.

As for `O=c1c2ccccc2oc2ccccc12`, the result was inactive.

`c1ccc(-c2ccccn2)nc1`: the outcome was inactive.

With `O=C(Nc1ccccc1SSc1ccccc1NC(=O)c1ccccc1)c1ccccc1`, the AC50 is 6.24 µM (active).

Turning to `CCO[Si](CCCN=C=O)(OCC)OCC`, the result was inactive.

For the compound `C=CCOCC(O)CCl` (configuration not stated), the outcome was inactive.

Consider `CCCCC/C=C\C/C=C\CCCCCCCC(=O)OC`, for which the concentration at half-maximal activity (AC50) is 24.3 µM (active).

`CC(C)C(=O)C(C)C`: the result was inactive.

As for `CCCCCCCCc1ccc(Nc2ccc(CCCCCCCC)cc2)cc1`, the outcome was inactive.

For the compound `c1ccc2c(c1)ccc1cc3c(ccc4ccccc43)cc12`, the outcome was inactive.
